40 compounds from PubChem BioAssay (Tox21) can be followed below.

Inconclusive results are not listed. A number with no mark means an inactive call. Activity calls are given as the source filed them. Calls come from the whole dose curve; as a rule, active = well fitted activation curve with a large enough effect in the signal ratio in the repeat runs (not every such curve was filed as active); inconclusive = weak or mixed curves, or effect the other way; inactive = flat fitted curve, though single readings scatter; the % refers to the signal ratio.
% is set by controls: 0 for no effect and ±100 for the full control effect.

Bile acid receptor (Homo sapiens), sequence (Q96RI1 whole entry, looked up): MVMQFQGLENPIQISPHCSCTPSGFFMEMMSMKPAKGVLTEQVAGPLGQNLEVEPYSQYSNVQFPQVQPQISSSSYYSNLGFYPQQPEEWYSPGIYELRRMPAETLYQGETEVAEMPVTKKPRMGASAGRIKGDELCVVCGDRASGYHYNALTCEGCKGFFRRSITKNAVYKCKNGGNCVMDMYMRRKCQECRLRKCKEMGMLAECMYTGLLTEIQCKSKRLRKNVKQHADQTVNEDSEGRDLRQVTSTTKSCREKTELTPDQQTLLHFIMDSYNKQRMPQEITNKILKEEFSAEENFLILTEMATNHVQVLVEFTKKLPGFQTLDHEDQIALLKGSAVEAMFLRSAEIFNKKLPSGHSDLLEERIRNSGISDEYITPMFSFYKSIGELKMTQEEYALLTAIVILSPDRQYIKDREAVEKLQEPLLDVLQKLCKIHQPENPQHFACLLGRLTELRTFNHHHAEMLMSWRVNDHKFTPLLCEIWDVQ

The target in the experiment is Bile acid receptor (Homo sapiens) (UniProt Q96RI1). Kind of experiment: qHTS assay to identify small molecule agonists of the farnesoid-X-receptor (FXR) signaling pathway (AID 743220). The conditions noted are these: HEK293T FXR-UAS-bla, beta-lactamase FRET ratio, 16 h; series mostly up to 62.6 µM; activation: at the top concentration. An excerpt:
National Center for Advancing Translational Sciences [NCATS]
NIH Chemical Genomics Center [NCGC]
U.S. Environmental Protection Agency [EPA]
National Institutes of Environmental Health Sciences [NIEHS]
National Toxicology Program [NTP]
U.S. Food and Drug Administration [FDA]
The farnesoid-X-receptor (FXR), a nuclear hormone receptor, is highly expressed in liver, intestine, kidney and adrenal cortex. Natural ligands of FXR are the bile acids (Cholic acid, Chenodeoxy cholic acid etc). FXR is an important regulator of diverse metabolic pathways, including the bile acid homeostasis, lipid and glucose metabolisms. FXR regulates the expression of target genes by binding either as a monomer or as a heterodimer with the retinoid X receptor (RXR). Numerous studies have reported that FXR exerts protective function during cholestasis, diabetes, liver regeneration, and cancer. To identify compounds that activate FXR signaling, GeneBLAzer FXR-UAS-bla HEK 293T cell line (Invitrogen, Carlsbad, CA) containing a beta-lactamase reporter gene under the control of a UAS response element was used to screen the Tox21 10K compound library.
Tox21 Assay Protocol Summary:
FXR-bla cells were dispensed at 5000 cells/5uL/well in 1536-well black wall/clear bottom plates using a Multidrop Combi (Thermo Fisher Scientific, Waltham, MA) dispenser. After the assay plates were incubated at 37C and 5% CO2 for 5 h, 23 nL of compounds dissolved in DMSO, positive controls or DMSO only was transferred to the assay plate by a Pintool station (Kalypsys, San Diego, CA). The assay plates were incubated at 37C for 16 h. After 1 uL of LiveBLAzerTM B/G FRET substrate was added using a Bioraptr Flying Reagent Dispenser (FRD) workstation (Beckman Coulter, Indianapolis, IN), the plates were incubated at room temperature for 2 h, and fluorescence intensity was measured by an Envision plate reader (PerkinElmer, Shelton, CT).
(In general: Quantitative high-throughput screening tests each substance at several concentrations.)
For the compound `c1nc[nH]n1`, the outcome was inactive.
Turning to `N#CC(Br)Br`, the result was inactive.
Regarding `CCOP(=S)(OCC)O/N=C(\C#N)c1ccccc1`, the result was inactive.
With `ClC1C(Cl)C(Cl)C(Cl)C(Cl)C1Cl` (stereo not given), the result was inactive.
With `CC(C)N(C(=O)SCC(Cl)=C(Cl)Cl)C(C)C`, the outcome was inactive.
For `Nc1cccnc1`, the result was inactive.
In the case of `c1ccc(-c2cccc(-c3ccccc3)c2)cc1`, the outcome was inactive.
Turning to `C=C(C)[C@H]1Cc2c(ccc3c2O[C@@H]2COc4cc(OC)c(OC)cc4[C@@H]2C3=O)O1`, the outcome was inactive.
Still for that read-out and setting: the result for `CC(C)=CC1C(C(=O)OCc2coc(Cc3ccccc3)c2)C1(C)C` (stereo not given) reads “inactive”.
Consider `CCCCN(CCCC)N=O`, for which the outcome was inactive.
For the compound `CCCCNC(=O)n1c(NC(=O)OC)nc2ccccc21`, the outcome was inactive.
Still for that read-out and setting: the result for `Cc1cc(Cl)ccc1OCCCC(=O)O` reads “inactive”.
Consider `CC(C)Oc1cc(-n2nc(C(C)(C)C)oc2=O)c(Cl)cc1Cl`, for which the “activation” value is 3.4%.
In the case of `Cc1c(COC(=O)[C@@H]2[C@H](/C=C(\Cl)C(F)(F)F)C2(C)C)cccc1-c1ccccc1`, the “activation” value was -0.898%.
Consider `NC(=S)Nc1ccccc1`, for which the result was inactive.
As to `CCN(N=O)C(N)=O`, the result was inactive.
As to `COP(=O)(OC)OC`, the “activation” value is -0.122% [at 81.1 µM].
For `O=P(Oc1ccccc1)(Oc1ccccc1)Oc1ccccc1`, the outcome was inactive.
On to `CCC(C)(c1ccc(O)cc1)c1ccc(O)cc1`, for which the “activation” value was 6.18%.
`NCc1cccnc1`: the outcome was inactive.
Same read-out and setting: the result for `CCC(C)(C)c1ccc(O)cc1` reads “inactive”; that for `CN(C)C(=O)Nc1ccc(Cl)cc1`, “inactive”.
`O=C(NC(=O)c1c(F)cccc1F)Nc1ccc(Cl)cc1`: the “activation” value is -0.218%.
On to `Oc1ccc(-c2ccccc2)cc1`, for which the result was inactive.
Regarding `CCOc1cc(Oc2ccc(C(F)(F)F)cc2Cl)ccc1[N+](=O)[O-]`, the outcome was inactive.
Turning to `COP(=S)(OC)Oc1ccc([N+](=O)[O-])cc1`, the result was inactive.
On to `c1ccc(NNc2ccccc2)cc1`, for which the outcome was inactive.
As for `CN(C)c1ccc(C(=O)c2ccc(N(C)C)cc2)cc1`, the “activation” value is -1.35%.
With `CCC(C)c1ccc(O)cc1` (stereo not given), the outcome was inactive.
With `N#Cc1cc(Br)c(O)c(Br)c1`, the outcome was inactive.
In the case of `N[C@@H](Cc1ccc(N(CCCl)CCCl)cc1)C(=O)O`, the outcome was inactive.
The same measure, in the same setting: the value for `C#C[C@]1(O)CC[C@H]2[C@@H]3CCC4=CC(=O)CC[C@]4(C)[C@H]3CC[C@@]21C` was “inactive”.
Consider `Cc1cccc(N)c1N`, for which the result was inactive.
In the case of `CCCCCc1cc(O)cc(O)c1`, the “activation” value is 2.6% [at 81.1 µM].
In the case of `CC(C)c1ccc(CO)cc1`, the outcome was inactive.
In the case of `c1cc(OCC2CO2)ccc1Cc1ccc(OCC2CO2)cc1` (stereo not given), the “activation” value was -1.21%.
Take `CCc1cccc(CC)c1N(COC)C(=O)CCl`: the outcome was inactive.
Turning to `CCCCCCCCOC(=O)c1ccccc1C(=O)OCCCCCCCC`, the outcome was inactive.
Same read-out and setting: the value for `CCN(CC)C(=O)SCc1ccc(Cl)cc1` was “inactive”.
Turning to `Brc1ccc(Oc2cc(Br)c(Br)cc2Br)c(Br)c1`, the “activation” value is 1.02%.
